Our source for the NF-kB reporter, IRF reporter and viability score values is the supplement of paper PMC10646978.

What all share (conditions): modulator concentration 10 µM
Assay [1] deals with RAW-Dual (murine macrophage reporter line). Put plainly: NF-kB reporter (SEAP) activity fold change vs agonist alone; higher = enhanced NF-kB activity. The essentials:
(§1)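 RAW-Dual murine macrophage reporter cells were plated at 50 000 per well in 384-well plates, pin-transferred compound to 10 μM final, and pre-incubated for 1 hour at 37 °C before a PRR agonist was added and the cells incubated overnight. NF-κB activity was read from supernatant SEAP with QUANTI-Blue at 620 nm absorbance, and IRF activity from Lucia luciferase with QUANTI-Luc by luminescence. Each signal was expressed as fold change by dividing by the mean agonist-only control on the same plate. Two replicate plates were averaged, with errors obtained by propagation.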

Assay [2] shares this test system. Put plainly: IRF reporter (Lucia luciferase) activity fold change vs agonist alone; higher = enhanced IRF activity. The essentials: as §1
Assay [3] shares this test system. Put plainly: viability score (confluency relative to resting cells, overnight) (fraction); higher = more viable, active = viable (0.7 or more). The essentials:
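Overnight exposure to 10 μM final compound was carried out on RAW-Dual macrophages in 384-well plates. IncuCyte software generated two confluency masks over all wells imaged with IncuCyte. The viability score gives confluency in relation to resting cells. A compound met the cutoff if each mask exceeded 70% of resting cells.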

Setting [4] is: agonist: CpG ODN 1826 0.5 ug/mL.

± gives the standard deviation.

Consider `COc1ccccc1C(=O)Nc1ccc(-c2nc3cc(C)ccc3o2)cc1`, for which the NF-kB reporter in assay [1] (setting [4]) came out at 0.794 ± 0.063; in assay [1] (agonist: LPS 0.1 ug/mL) it was 0.996 ± 0.051; in assay [1] (agonist: MPLA […]), 1.12 ± 0.11. The IRF reporter in assay [2] (agonist: 3'3'-cGAMP 10 ug/mL) turned out to be 0.803 ± 0.039; in assay [2] (agonist: LPS 0.1 ug/mL) it was 1.55 ± 0.11; in assay [2] (agonist: MPLA […]), 1.62 ± 0.14. Besides, the viability score in assay [3] is 0.975 (active).

`O=C(NCCCOc1cccc2cccnc12)c1cccnc1`: the NF-kB reporter in assay [1] (setting [4]) turned out to be 0.892 ± 0.081; in assay [1] (agonist: LPS 0.1 ug/mL), 0.909 ± 0.077; in assay [1] (agonist: MPLA […]) it was 1.11 ± 0.13. Besides, the results for the IRF reporter in assay [2] (agonist: 3'3'-cGAMP 10 ug/mL), in assay [2] (agonist: LPS 0.1 ug/mL) and in assay [2] (agonist: MPLA […]) were 1 ± 0.049, 1.17 ± 0.2 and 1.25 ± 0.39, respectively. For the same molecule, the viability score in assay [3] is 0.989 (active).

Regarding `Br.C=CCn1c(=N)n(CC(=O)c2cccc([N+](=O)[O-])c2)c2ccccc21`, the NF-kB reporter in assay [1] (setting [4]) is 0.571 ± 0.058; in assay [1] (agonist: LPS 0.1 ug/mL), 0.997 ± 0.057; in assay [1] (agonist: MPLA […]), 0.905 ± 0.062. In addition, the IRF reporter was found to be 1.13 ± 0.064 in assay [2] (agonist: 3'3'-cGAMP 10 ug/mL), 1.16 ± 0.099 in assay [2] (agonist: LPS 0.1 ug/mL) and 0.973 ± 0.2 in assay [2] (agonist: MPLA […]). For the same molecule, the viability score in assay [3] was 1.01 (active).

With `C#Cc1cccc(Nc2ncnc3cc(OCCOC)c(OCCOC)cc23)c1`, the NF-kB reporter was found to be 0.819 ± 0.051 in assay [1] (setting [4]), 1.1 ± 0.092 in assay [1] (agonist: LPS 0.1 ug/mL) and 0.945 ± 0.05 in assay [1] (agonist: MPLA […]). Moreover, the IRF reporter stood at 0.948 ± 0.055 in assay [2] (agonist: 3'3'-cGAMP 10 ug/mL), 1.05 ± 0.16 in assay [2] (agonist: LPS 0.1 ug/mL) and 1.13 ± 0.3 in assay [2] (agonist: MPLA […]). Moreover, in assay [3], the viability score was 0.993 (active).

With `CN(C)CCCC1(c2ccc(F)cc2)OCc2cc(C#N)ccc21.O=C(O)C(=O)O` (stereo unspecified), the results for the NF-kB reporter in assay [1] (setting [4]), in assay [1] (agonist: LPS 0.1 ug/mL) and in assay [1] (agonist: MPLA […]) were 1.13 ± 0.21, 1.12 ± 0.32 and 1.07 ± 0.077, respectively. Further, the IRF reporter was 0.836 ± 0.047 in assay [2] (agonist: 3'3'-cGAMP 10 ug/mL), 1.28 ± 0.3 in assay [2] (agonist: LPS 0.1 ug/mL) and 1.29 ± 0.1 in assay [2] (agonist: MPLA […]). Further, in assay [3], the viability score is 0.993 (active).

On to `CC(C)(C)C(=O)C(Oc1ccc(Cl)cc1)n1ccnc1` (stereo unspecified), for which the values for the NF-kB reporter in assay [1] (setting [4]), in assay [1] (agonist: LPS 0.1 ug/mL) and in assay [1] (agonist: MPLA […]) were 1.3 ± 0.33, 0.983 ± 0.33 and 1.08 ± 0.13, respectively. Also, the IRF reporter in assay [2] (agonist: 3'3'-cGAMP 10 ug/mL) is 1.07 ± 0.044; in assay [2] (agonist: LPS 0.1 ug/mL), 1.31 ± 0.36; in assay [2] (agonist: MPLA […]), 1.34 ± 0.1. Besides, the viability score in assay [3] was 0.892 (active).

As to `Cc1cc2ncn(CC3CCN(C(=O)COc4ccc(F)cc4)CC3)c2cc1C.O=C(O)C(=O)O`, the NF-kB reporter in assay [1] (setting [4]) was 0.724 ± 0.07; in assay [1] (agonist: LPS 0.1 ug/mL), 1.06 ± 0.1; in assay [1] (agonist: MPLA […]), 0.931 ± 0.047. Moreover, the IRF reporter is 0.908 ± 0.064 in assay [2] (agonist: 3'3'-cGAMP 10 ug/mL), 0.916 ± 0.09 in assay [2] (agonist: LPS 0.1 ug/mL) and 0.814 ± 0.26 in assay [2] (agonist: MPLA […]). Also, the viability score in assay [3] is 1 (active).

As to `COC(=O)C1=CN(CC2CCCO2)C=C(C(=O)OC)C1c1cccc(OC)c1` (stereo unspecified), the NF-kB reporter in assay [1] (setting [4]) turned out to be 1.36 ± 0.25; in assay [1] (agonist: LPS 0.1 ug/mL), 0.859 ± 0.065; in assay [1] (agonist: MPLA […]), 1.29 ± 0.13. In addition, the figures for the IRF reporter in assay [2] (agonist: 3'3'-cGAMP 10 ug/mL), in assay [2] (agonist: LPS 0.1 ug/mL) and in assay [2] (agonist: MPLA […]) were 0.943 ± 0.034, 0.947 ± 0.045 and 0.879 ± 0.13, respectively. In assay [3], the viability score is 0.994 (active).

Consider `CCC1(CC)Cc2ccccc2C(CC(=O)N2CCOCC2)=N1.O=S(=O)(O)O`, for which the NF-kB reporter was 0.627 ± 0.058 in assay [1] (setting [4]), 1.13 ± 0.072 in assay [1] (agonist: LPS 0.1 ug/mL) and 1.16 ± 0.096 in assay [1] (agonist: MPLA […]). Moreover, the IRF reporter in assay [2] (agonist: 3'3'-cGAMP 10 ug/mL) came out at 0.601 ± 0.044; in assay [2] (agonist: LPS 0.1 ug/mL), 0.964 ± 0.074; in assay [2] (agonist: MPLA […]) it was 1.16 ± 0.21. For the same molecule, the viability score in assay [3] was 0.829 (active).

In the case of `Cc1ccc(C(CNC(=O)Cc2cccc3ccccc23)N(C)C)cc1` (stereo unspecified), the NF-kB reporter stood at 0.647 ± 0.033 in assay [1] (setting [4]), 1.13 ± 0.094 in assay [1] (agonist: LPS 0.1 ug/mL) and 1.06 ± 0.048 in assay [1] (agonist: MPLA […]). Moreover, the IRF reporter in assay [2] (agonist: 3'3'-cGAMP 10 ug/mL) was found to be 0.899 ± 0.045; in assay [2] (agonist: LPS 0.1 ug/mL), 1.03 ± 0.12; in assay [2] (agonist: MPLA […]), 1.23 ± 0.27. Besides, in assay [3], the viability score was 0.738 (active).

Consider `CC(C)Sc1ccc(CC(=O)N2C3C=CCC2CC3)cc1` (stereo unspecified), for which the NF-kB reporter in assay [1] (setting [4]) came to 0.963 ± 0.12; in assay [1] (agonist: LPS 0.1 ug/mL) it was 1.03 ± 0.082; in assay [1] (agonist: MPLA […]), 1.08 ± 0.1. The IRF reporter was determined as 1 ± 0.1 in assay [2] (agonist: 3'3'-cGAMP 10 ug/mL), 1.43 ± 0.11 in assay [2] (agonist: LPS 0.1 ug/mL) and 1.38 ± 0.24 in assay [2] (agonist: MPLA […]). Moreover, the viability score in assay [3] was 0.877 (active).

Consider `CCOC(=O)c1ccc(N)cc1.Cl`, for which the NF-kB reporter was 0.872 ± 0.12 in assay [1] (setting [4]), 1.03 ± 0.12 in assay [1] (agonist: LPS 0.1 ug/mL) and 0.997 ± 0.056 in assay [1] (agonist: MPLA […]). Further, the IRF reporter in assay [2] (agonist: 3'3'-cGAMP 10 ug/mL) came out at 0.819 ± 0.036; in assay [2] (agonist: LPS 0.1 ug/mL) it was 1.25 ± 0.1; in assay [2] (agonist: MPLA […]), 0.977 ± 0.13. In assay [3], the viability score is 0.996 (active).

For the molecule `Br.COc1ccc2c3c1OC1CC(O)C=CC31CCN(C)C2` (stereo unspecified), the NF-kB reporter was 1.06 ± 0.082 in assay [1] (setting [4]), 0.892 ± 0.095 in assay [1] (agonist: LPS 0.1 ug/mL) and 1.04 ± 0.1 in assay [1] (agonist: MPLA […]). Moreover, the figures for the IRF reporter in assay [2] (agonist: 3'3'-cGAMP 10 ug/mL), in assay [2] (agonist: LPS 0.1 ug/mL) and in assay [2] (agonist: MPLA […]) were 1 ± 0.04, 1.34 ± 0.18 and 1.43 ± 0.27, respectively. Moreover, in assay [3], the viability score is 0.999 (active).
